Screening data: PubChem BioAssay, National Center for Advancing Translational Sciences (NCATS)
IL-1B inflam inh: qHTS for Inhibitors of Inflammasome Signaling: IL-1-beta AlphaLISA Primary Screen. THP-1 LPS/ATP IL-1B secretion, AlphaLISA, 16 h; hits give low values. activity change, % at 57.5 µM. 360,000 compounds, 4.7% hits. AID 743279, 2014; in the data active means activity change below about -50%; inconclusive means mostly about -30% to -49%
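THP-1 cells pretreated 1 hr with compounds (up to 57.5 uM final), then stimulated with LPS (250 ng/mL final) plus ATP (1.25 mM final); secreted IL-1B measured by AlphaLISA after 16 hr, decreased signal indicating inhibition.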
HepG2 viability: qHTS for Inhibitors of TGF-b: Cytotox Counterscreen. HepG2 CAGA-GFP viability, ATP luminescence, 18 h. Potency, µM (highest dose often 46.1 µM), hits mostly cytotoxic. 410,000 compounds, 0.76% hits. AID 588856, 2011
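HepG2 CAGA-GFP cells (1000/well, DMEM with 1% FBS) received compound, then TGF-beta at 500 pg/mL final, and were incubated 18 hours at 37 degrees C. Viability was read by CellTiter-Glo luminescence. Media-only wells were set as complete cell-killing and DMSO as no toxicity.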
TDP1 inh: qHTS Assay for Inhibitors of Tyrosyl-DNA Phosphodiesterase (TDP1); Tyrosyl-DNA phosphodiesterase 1 (Homo sapiens), Q9NUW8; recombinant TDP1, AlphaScreen DNA substrate cleavage; Potency, µM (highest dose often 130 µM), hits mostly inhibitors; 350,000 compounds, 0.28% hits; AID 485290, 2010; further: nearly all actives have a fitted effect of over 40% in size
Target sequence (Q9NUW8 whole entry, looked up): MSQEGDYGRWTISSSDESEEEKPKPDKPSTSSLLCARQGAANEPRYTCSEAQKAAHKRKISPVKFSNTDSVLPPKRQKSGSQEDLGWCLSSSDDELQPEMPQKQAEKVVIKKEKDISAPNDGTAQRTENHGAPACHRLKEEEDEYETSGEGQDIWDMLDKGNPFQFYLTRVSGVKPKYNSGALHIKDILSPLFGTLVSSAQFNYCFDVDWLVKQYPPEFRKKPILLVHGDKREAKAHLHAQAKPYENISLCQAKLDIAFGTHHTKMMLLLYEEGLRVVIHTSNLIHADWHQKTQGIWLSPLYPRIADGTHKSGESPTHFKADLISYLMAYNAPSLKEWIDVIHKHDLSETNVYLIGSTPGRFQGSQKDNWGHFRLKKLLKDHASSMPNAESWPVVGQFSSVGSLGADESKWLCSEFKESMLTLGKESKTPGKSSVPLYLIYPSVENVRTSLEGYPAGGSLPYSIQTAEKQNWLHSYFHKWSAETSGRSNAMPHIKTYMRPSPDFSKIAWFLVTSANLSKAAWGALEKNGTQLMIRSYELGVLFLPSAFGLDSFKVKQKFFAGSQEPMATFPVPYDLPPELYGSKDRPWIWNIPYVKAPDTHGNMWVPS
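AlphaScreen read-out: signal falls as enzyme removes the 3' tyrosine-FITC from a 5'-biotinylated DNA oligo (15 nM, 5 min, RT). Enzyme was E. coli-made recombinant Tdp1 at 1 nM, exposed to compound for 15 min beforehand; beads 10 ug/ml, 10 min.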
DT40 TDP1 CPT: qHTS for Inhibitors of human tyrosyl-DNA phosphodiesterase 1 (TDP1): qHTS in cells in presence of CPT | chicken DT40 Tdp1-/-;hTDP1 cells + 20 nM CPT, ATP luminescence, 48 h | Potency, µM (doses to about 46.2 µM), hits mostly inhibitors | 420,000 compounds, 12% hits | AID 686979, 2013; further: nearly all actives have a fitted effect of over 55% in size
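Chicken DT40 Tdp1-/- cells complemented with human TDP1, 400 cells/well, exposed to compounds plus 20 nM camptothecin for at least 48 h at 37 C; viability read as ATP content by CellTiter-Glo luminescence.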
DT40 TDP1 no CPT: qHTS for Inhibitors of human tyrosyl-DNA phosphodiesterase 1 (TDP1): qHTS in cells in absence of CPT. DT40 Tdp1-/- hTDP1 cells, no CPT, ATP luminescence, 48 h. Potency, µM (top dose mostly 46.2 µM), actives largely listed as inhibitors. 420,000 compounds, 15% hits. AID 686978, 2013; further: nearly all actives have a fitted effect of over 55% in size
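DT40 Tdp1-/-;hTDP1 cells, no CPT (DMSO vehicle only), 400 cells/well; compounds pin-transferred; ≥48 hr, 37 °C; CellTiter-Glo 30 min RT dark, luminescence read.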
TGFb inhibitor: qHTS for Inhibitors of TGF-b. HepG2 CAGA-GFP TGF-b/SMAD3 reporter, GFP fluorescence, 18 h; TGF-beta stimulated, 500 pg/mL final. Potency, µM (titrated, usually from 46.1 µM), usual class: inhibitors. 410,000 compounds, 1.2% hits. AID 588855, 2011; further: nearly all actives have a fitted effect of over 65% in size
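Inhibition was scored as loss of TGF-beta-induced (500 pg/mL final, 18 hours, 37 degrees C) GFP in HEPG2 cells carrying a CAGA-GFP reporter, in DMEM with 1% FBS. Well GFP was summed per cell; Activity was normalised to unstimulated and stimulated DMSO wells, then concentration-response fitting.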
A number is an active result; ! = a repeat was not active. Hits are enriched below; roughly 18% of the tested compounds scored in any of these assays. Unless noted, the call rests on the fitted dose curve; in most records, active means well fitted curve in the direction sought with a large enough effect; inconclusive means small, poorly fitted or top-dose-only effect, or another doubt; inactive means no such curve, though single readings can be large; an effect the other way counts as inactive or inconclusive.

`CCc1cccc2c1NC(=O)C2=O` gave IL-1B inflam inh inactive, HepG2 viability inactive, DT40 TDP1 CPT inactive, DT40 TDP1 no CPT inactive and TGFb inhibitor inactive.
Screening CCc1ccc(NC(=O)C2CCCN(S(=O)(=O)c3ccc4c(c3)CC(C)N4C(C)=O)C2)cc1 (stereo unspecified) returned IL-1B inflam inh inactive, HepG2 viability inactive, DT40 TDP1 CPT 16µM, DT40 TDP1 no CPT 26µM and TGFb inhibitor inconclusive.
COc1cccc(COCCN2CCN(S(=O)(=O)c3ccc(C)cc3)CCC2=O)c1 was read as IL-1B inflam inh inactive, HepG2 viability inactive, TDP1 inh inactive, DT40 TDP1 CPT inconclusive, DT40 TDP1 no CPT inconclusive and TGFb inhibitor inconclusive.
`c1ccc(-c2csc(NC3CCCCC3)n2)cc1` gave IL-1B inflam inh inactive, HepG2 viability inactive, TDP1 inh inactive, DT40 TDP1 CPT inactive, DT40 TDP1 no CPT inactive and TGFb inhibitor inconclusive.
`C[C@H](CO)N1C[C@H](C)[C@@H](CN(C)C)Oc2c(NC(=O)CCCCCC(=O)Nc3ccccc3N)cccc2C1=O` gave IL-1B inflam inh inactive, HepG2 viability inactive, TDP1 inh inactive, DT40 TDP1 CPT 18.4µM, DT40 TDP1 no CPT inconclusive and TGFb inhibitor inconclusive.
CCN(Cc1nc2ccccc2c(=O)[nH]1)C(=O)COc1ccccc1Cc1ccccc1 was read as IL-1B inflam inh -67, HepG2 viability inactive, TDP1 inh inactive, DT40 TDP1 CPT 4.6µM, DT40 TDP1 no CPT 4.1µM and TGFb inhibitor inactive.
For NC(CCc1ccccc1)c1csc(Nc2nccc(C(F)(F)F)n2)n1 (stereo unspecified) the results were IL-1B inflam inh inactive, HepG2 viability inactive, DT40 TDP1 CPT inconclusive, DT40 TDP1 no CPT inconclusive and TGFb inhibitor inconclusive.
Screening Cc1noc(C)c1S(=O)(=O)Nc1ccc2c(c1)C(=O)N([C@H](C)CO)C[C@H](C)[C@H](CN(C)C(=O)NC(C)C)OCCCC[C@@H](C)O2 returned IL-1B inflam inh inactive, HepG2 viability inactive, DT40 TDP1 CPT inactive, DT40 TDP1 no CPT inactive and TGFb inhibitor inactive.
For NC(=O)c1ccc(NC(=O)CN2CCN(Cc3ccccc3)CC2)cc1 the results were IL-1B inflam inh inactive, HepG2 viability inactive, DT40 TDP1 CPT inactive, DT40 TDP1 no CPT inactive and TGFb inhibitor inactive.
For CC1CCCC=CC2CC(OC(=O)CN(C)C)CC2C(O)C=CC(=O)O1 (stereo unspecified) the results were IL-1B inflam inh inactive, HepG2 viability inactive, DT40 TDP1 CPT 0.92µM, DT40 TDP1 no CPT 1.03µM and TGFb inhibitor inconclusive.
O=C(Nc1cccc(OC(F)(F)F)c1)C1Cc2c(-c3ccc(Cl)cc3)ccnc2O1 (stereo unspecified) was read as IL-1B inflam inh inactive, HepG2 viability inactive, DT40 TDP1 CPT inconclusive, DT40 TDP1 no CPT inconclusive and TGFb inhibitor inconclusive.
`Cc1ccc(C2N(C)C(=O)c3ccccc3N2C)cc1` (stereo unspecified) gave IL-1B inflam inh inactive, HepG2 viability inactive, DT40 TDP1 CPT inactive, DT40 TDP1 no CPT 21µM and TGFb inhibitor inactive.
Cc1cc2cc(C(=O)N3CCc4c([nH]c5ccccc45)C3c3ccccn3)ccc2o1 (stereo unspecified) was read as IL-1B inflam inh inactive, HepG2 viability inactive, TDP1 inh inactive, DT40 TDP1 CPT inconclusive, DT40 TDP1 no CPT 18µM and TGFb inhibitor inconclusive.
Screening C#CCN1C=CC(=O)[C@@H](OC(=O)Nc2ccc(C)cc2)[C@H]1c1ccccc1Br returned IL-1B inflam inh inactive, HepG2 viability inactive, DT40 TDP1 CPT inconclusive, DT40 TDP1 no CPT inconclusive and TGFb inhibitor inconclusive.
O=C(N/N=C\c1cc(Cl)ccc1O)c1ccc(S(=O)(=O)N2CCCCC2)cc1 was read as IL-1B inflam inh inactive, HepG2 viability inactive, TDP1 inh inactive, DT40 TDP1 CPT 0.651µM, DT40 TDP1 no CPT 0.731µM and TGFb inhibitor inactive.
Screening Oc1ccccc1-c1ccn[nH]1 returned IL-1B inflam inh inactive, HepG2 viability inactive, TDP1 inh inactive, DT40 TDP1 CPT inactive, DT40 TDP1 no CPT inactive and TGFb inhibitor inactive.
For CCOC(=O)c1ccc(N2C(=O)c3[nH]nc(-c4ccc(OCC)cc4)c3C2c2ccc(OC)cc2OC)cc1 (stereo unspecified) the results were HepG2 viability inactive, TDP1 inh inactive, DT40 TDP1 CPT 20.6µM, DT40 TDP1 no CPT 18.4µM and TGFb inhibitor inconclusive.
`O=C(NC(=S)Nc1ccc(Cc2ccncc2)cc1)c1ccc(F)cc1` gave IL-1B inflam inh inactive, HepG2 viability inactive, TDP1 inh inactive, DT40 TDP1 CPT inconclusive, DT40 TDP1 no CPT 16.4µM and TGFb inhibitor inactive.
CS(=O)(=O)N1CCC2(CCCN(c3cccc(-c4ccccc4)c3)C2)CC1 was read as DT40 TDP1 CPT inactive and DT40 TDP1 no CPT inactive.
`COc1ccc(CN2C(=O)CN(S(C)(=O)=O)CC2(C)C(=O)Nc2c(C)cccc2C)cc1` (stereo unspecified) gave IL-1B inflam inh inactive, DT40 TDP1 CPT inactive and DT40 TDP1 no CPT inactive.
`CCc1nnc(SCC(=O)Nc2ccccc2Cl)nc1CC` gave IL-1B inflam inh inactive, HepG2 viability inactive, TDP1 inh inactive, DT40 TDP1 CPT 16µM!, DT40 TDP1 no CPT inconclusive and TGFb inhibitor inactive.
`CCOc1cc2c(cc1O)C(=NO)CC1C2CCC2(C)C(O)CCC12` (stereo unspecified) gave IL-1B inflam inh inactive, HepG2 viability inactive, DT40 TDP1 CPT 0.184µM, DT40 TDP1 no CPT 0.0517µM and TGFb inhibitor inconclusive.
CCOC(=O)c1cccc(NC(=O)Cc2ccc(NC(=O)N3CCCCc4ccccc43)cc2)c1 was read as HepG2 viability inactive, TDP1 inh inactive, DT40 TDP1 CPT 5.2µM, DT40 TDP1 no CPT 4.6µM and TGFb inhibitor inactive.
`CC(=O)N1N=C(c2cccc(NS(C)(=O)=O)c2)CC1c1cccs1` (stereo unspecified) gave IL-1B inflam inh inactive, HepG2 viability inactive, TDP1 inh inactive, DT40 TDP1 CPT inactive, DT40 TDP1 no CPT inactive and TGFb inhibitor inconclusive.
